Growth data for 15 molecules are collected here from PubChem BioAssay (NCI).

Each structure is given as a SMILES string. Several values for one entry are separate records, joined by “and”; a condition that tells them apart may be missing. Equal entries are not always repeated. About 83,000 compounds went through this panel and 20% of them were active in at least one assay; those are over-represented in the sample as a whole.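 Results are percent growth after 48 hours of single-concentration exposure. 100 means growth as in untreated cells, lower positive values show inhibition; negative values down to -100 show cell death.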 Activity calls are given as the source filed them. How the source made its calls: active means growth percent below 10; inactive means the rest.

The assay deals with MDA-MB-468 breast. The experiment in a line: NCI-60 one-dose screen, 48 h (100 = growth as untreated, 0 = no growth, -100 = all killed). The note with it: 10 µM unless noted.
Consider `CCCCCCCCOc1ccc(/C=N/Nc2cc(C)nc3ccc(Cl)cc23)cc1`, for which the growth is -49.9% (active). Take `CC(=O)Oc1c2c(nc3c1c1ccccc1n3Cc1ccccc1)-c1ccccc1C2`: the growth was 92.2% (inactive).

As to `O=C(Nc1cccc(-n2cc(-c3ccncc3)c(-c3ccc(Cl)c(O)c3)n2)c1)Nc1cc(C(F)(F)F)cc(C(F)(F)F)c1`, the growth was -23.9% (active). As to `COc1ccc(Cn2c(NCCN=C(N)N)nc(=O)n(Cc3ccc(F)cc3)c2=O)cc1`, the growth is 56.7% (inactive) and 33.4% (inactive). Regarding `COc1ccc(S(=O)(=O)Nc2cc(Sc3cccc4cccnc34)c(O)c3ccccc23)cc1`, the growth was -39.6% (active). In the case of `O=S(=O)(O)c1ccc(O)c(C2CCCCC2)c1`, the growth is 103% (inactive). Take `C=CCCCCCCCCC(=O)[O][Sn]([CH2]CCC)([CH2]CCC)[CH2]CCC`: the growth is -85.6% (active). `CCOC(=O)Nc1nccs1`: the growth is 120% (inactive).

`CC(C)(C)c1ccc(O)c(C2CCCCC2)c1`: the growth was 111% (inactive).

For `Cc1ccccc1-n1nnc(C(=O)Nc2ccc(-c3ccccc3)cn2)c1C`, the growth was 4.89% [50 µM] (active). The figure for `O=C(NNC(=O)c1ccc(NC(=O)c2ccccn2)cc1)Nc1ccc([N+](=O)[O-])cc1` is 94.2% (inactive); for `NNC(=S)N/N=C/c1ccccn1` it is 8.55% (active); for `O=C1CC2(O)CSc3nc(=O)cc(n32)N1` (stereo not given) it is 109% (inactive). With `COc1ccc(NC(=O)c2cc(OC)c(OC)c(OC)c2)cc1O`, the growth is 29.8% (inactive).

Regarding `CCOC(=O)CC[C@H](NC(=O)c1ccc(NC)c2ccccc12)C(=O)OCC`, the growth is 95.1% (inactive).
